# About 7,900 targets were measured; listed, in parts, are those with a hit and a random draw of the rest. About 0.6% of all pairs of compound and target were hits.
# Experiments:
# Experiment in all cases: log2 fold change, soluble protein after heating vs DMSO (PISA); higher = thermal stabilisation; K562 cells, 10 uM, 30 min; active = over 0.2 and 3.5 SD of the protein, either way, in both replicates (recomputed)
# [1] = compound: C1=CC=C(C=C1)[C@H](COC2=CC3=C(C=C2)NC(=O)N3)NC(=O)C4=CC=CN(C4=O)CC5=CC(=C(C=C5)F)F
# Outline: (§1)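 Thermal stability values are relative to control samples and come from duplicates. They are expressed as log2 fold changes. For measurement, K562 cells (2×10^6 cells/mL) received 10 μM compound for 30 min, and aliquots were heated for 3 min over 48°C-58°C, pooled, and extracted at 4°C in PBS with 0.5% NP-40. Soluble protein, the supernatant after 21,000xg for 90 min, was quantified by TMTpro 16plex LC-MS/MS with equalised channel sums.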
# [2] = compound: CC1=C(SC2=C1C(=N[C@H](C3=NN=C(N32)C)CC(=O)N)C4=CC=C(C=C4)Cl)C
# Outline: as §1
# [3] = compound: CC1=C2C(=CC=C1)N=C(N(C2=O)C3=CC=CC=C3C)CN4C=NC5=C(N=CN=C54)N
# Outline: as §1
# [4] = compound: Cc1sc2c(c1C)C(c1ccc(Cl)cc1)=N[C@@H](CC(=O)OC(C)(C)C)c1nnc(C)n1-2
# Outline: as §1
# [5] = compound: c1ccc([C@@H]2C[C@H]2NC2CCNCC2)cc1
# Outline: as §1
# Chain of UniProt Q9H3S7 (Q9H3S7 whole entry, looked up): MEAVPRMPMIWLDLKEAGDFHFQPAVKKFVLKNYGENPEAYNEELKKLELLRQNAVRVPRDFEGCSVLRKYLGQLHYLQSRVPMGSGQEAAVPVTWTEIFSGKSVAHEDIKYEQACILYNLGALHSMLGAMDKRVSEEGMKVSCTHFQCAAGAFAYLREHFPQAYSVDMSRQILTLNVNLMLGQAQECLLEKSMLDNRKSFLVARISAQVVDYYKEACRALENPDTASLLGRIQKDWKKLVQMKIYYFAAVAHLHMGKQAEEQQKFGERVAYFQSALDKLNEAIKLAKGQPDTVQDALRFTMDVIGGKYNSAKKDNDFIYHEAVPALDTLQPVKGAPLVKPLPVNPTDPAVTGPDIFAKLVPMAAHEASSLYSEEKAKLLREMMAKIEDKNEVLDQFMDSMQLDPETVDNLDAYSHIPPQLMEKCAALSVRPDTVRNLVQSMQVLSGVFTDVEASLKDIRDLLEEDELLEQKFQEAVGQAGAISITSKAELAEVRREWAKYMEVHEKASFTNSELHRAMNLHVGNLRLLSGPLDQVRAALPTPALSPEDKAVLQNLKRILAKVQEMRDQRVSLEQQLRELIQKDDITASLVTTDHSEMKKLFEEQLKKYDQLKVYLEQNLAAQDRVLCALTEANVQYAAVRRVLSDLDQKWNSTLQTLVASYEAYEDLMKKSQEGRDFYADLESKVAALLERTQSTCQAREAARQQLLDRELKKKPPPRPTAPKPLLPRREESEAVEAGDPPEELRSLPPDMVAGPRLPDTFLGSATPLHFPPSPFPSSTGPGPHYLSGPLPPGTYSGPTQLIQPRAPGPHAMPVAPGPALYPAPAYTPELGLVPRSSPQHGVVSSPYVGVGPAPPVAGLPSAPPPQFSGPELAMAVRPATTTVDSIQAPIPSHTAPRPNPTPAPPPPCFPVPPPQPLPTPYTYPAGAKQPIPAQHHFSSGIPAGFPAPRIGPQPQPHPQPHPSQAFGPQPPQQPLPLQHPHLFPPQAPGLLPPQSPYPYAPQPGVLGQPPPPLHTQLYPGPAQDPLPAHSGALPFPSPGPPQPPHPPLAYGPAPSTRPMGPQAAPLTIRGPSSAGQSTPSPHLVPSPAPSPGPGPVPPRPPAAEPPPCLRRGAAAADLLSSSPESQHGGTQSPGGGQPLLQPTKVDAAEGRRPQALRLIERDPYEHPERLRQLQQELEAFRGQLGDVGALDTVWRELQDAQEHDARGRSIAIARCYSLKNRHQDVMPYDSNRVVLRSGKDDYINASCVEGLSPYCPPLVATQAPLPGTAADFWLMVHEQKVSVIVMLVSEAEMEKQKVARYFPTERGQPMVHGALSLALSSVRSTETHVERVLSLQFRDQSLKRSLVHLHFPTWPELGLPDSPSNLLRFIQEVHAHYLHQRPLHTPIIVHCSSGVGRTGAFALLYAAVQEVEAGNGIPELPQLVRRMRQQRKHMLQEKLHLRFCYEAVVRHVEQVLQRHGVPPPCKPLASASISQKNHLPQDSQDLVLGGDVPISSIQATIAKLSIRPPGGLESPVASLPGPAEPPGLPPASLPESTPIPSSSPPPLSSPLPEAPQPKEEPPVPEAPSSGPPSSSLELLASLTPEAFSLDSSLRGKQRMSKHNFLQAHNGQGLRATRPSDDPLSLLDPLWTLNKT
# Chain of UniProt O95997 (O95997 whole entry, looked up): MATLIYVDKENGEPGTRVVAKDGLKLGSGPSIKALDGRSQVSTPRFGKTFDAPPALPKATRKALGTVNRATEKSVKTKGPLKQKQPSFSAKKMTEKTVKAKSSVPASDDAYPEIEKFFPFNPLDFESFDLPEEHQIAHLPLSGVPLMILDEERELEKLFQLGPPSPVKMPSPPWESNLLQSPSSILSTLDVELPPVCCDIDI
# Chain of UniProt Q9Y5Y5 (Q9Y5Y5 whole entry, looked up): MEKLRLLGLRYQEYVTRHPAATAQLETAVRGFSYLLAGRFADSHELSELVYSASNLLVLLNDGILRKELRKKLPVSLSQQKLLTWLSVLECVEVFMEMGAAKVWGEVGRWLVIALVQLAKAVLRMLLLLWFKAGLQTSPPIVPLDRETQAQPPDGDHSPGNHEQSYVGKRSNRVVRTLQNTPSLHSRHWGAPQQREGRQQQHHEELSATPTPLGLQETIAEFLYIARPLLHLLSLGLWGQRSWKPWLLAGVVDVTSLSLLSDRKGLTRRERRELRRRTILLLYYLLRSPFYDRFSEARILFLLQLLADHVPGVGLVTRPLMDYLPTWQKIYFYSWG
# Chain of UniProt Q86UU1 (Q86UU1 whole entry, looked up): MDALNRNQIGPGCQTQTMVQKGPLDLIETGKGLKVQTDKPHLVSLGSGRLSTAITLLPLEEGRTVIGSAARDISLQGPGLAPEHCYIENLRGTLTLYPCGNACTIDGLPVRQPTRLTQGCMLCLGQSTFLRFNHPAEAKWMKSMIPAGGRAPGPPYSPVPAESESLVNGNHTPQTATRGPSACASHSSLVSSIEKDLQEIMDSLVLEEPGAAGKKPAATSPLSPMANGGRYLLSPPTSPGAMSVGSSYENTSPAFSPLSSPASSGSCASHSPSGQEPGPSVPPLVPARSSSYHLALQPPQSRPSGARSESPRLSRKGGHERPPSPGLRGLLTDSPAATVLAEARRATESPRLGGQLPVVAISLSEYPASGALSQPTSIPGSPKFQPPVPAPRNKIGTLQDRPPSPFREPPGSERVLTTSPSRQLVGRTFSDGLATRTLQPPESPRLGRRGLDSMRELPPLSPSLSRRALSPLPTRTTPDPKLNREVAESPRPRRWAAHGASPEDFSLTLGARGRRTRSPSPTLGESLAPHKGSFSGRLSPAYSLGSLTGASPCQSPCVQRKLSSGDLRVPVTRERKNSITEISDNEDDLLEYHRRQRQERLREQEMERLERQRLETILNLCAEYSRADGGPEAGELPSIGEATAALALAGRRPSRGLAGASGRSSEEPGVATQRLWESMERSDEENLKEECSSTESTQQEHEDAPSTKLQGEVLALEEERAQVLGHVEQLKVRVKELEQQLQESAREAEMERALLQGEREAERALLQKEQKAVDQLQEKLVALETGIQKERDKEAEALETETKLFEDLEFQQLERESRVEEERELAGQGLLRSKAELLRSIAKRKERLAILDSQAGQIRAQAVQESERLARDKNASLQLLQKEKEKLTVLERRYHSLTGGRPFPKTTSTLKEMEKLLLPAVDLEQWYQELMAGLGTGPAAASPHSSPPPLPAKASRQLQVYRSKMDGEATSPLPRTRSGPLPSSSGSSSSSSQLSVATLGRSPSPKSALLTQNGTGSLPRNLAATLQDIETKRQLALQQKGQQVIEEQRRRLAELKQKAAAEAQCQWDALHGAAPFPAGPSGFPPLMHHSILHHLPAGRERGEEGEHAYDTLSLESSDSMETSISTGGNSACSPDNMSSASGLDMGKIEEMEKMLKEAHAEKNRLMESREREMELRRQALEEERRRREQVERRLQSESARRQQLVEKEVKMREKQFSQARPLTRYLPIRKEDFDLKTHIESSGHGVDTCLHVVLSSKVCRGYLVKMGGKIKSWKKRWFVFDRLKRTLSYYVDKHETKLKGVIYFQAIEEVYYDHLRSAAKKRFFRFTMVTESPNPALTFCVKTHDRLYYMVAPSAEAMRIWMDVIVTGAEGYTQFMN
# Chain of UniProt Q5JVF3 (Q5JVF3 whole entry, looked up): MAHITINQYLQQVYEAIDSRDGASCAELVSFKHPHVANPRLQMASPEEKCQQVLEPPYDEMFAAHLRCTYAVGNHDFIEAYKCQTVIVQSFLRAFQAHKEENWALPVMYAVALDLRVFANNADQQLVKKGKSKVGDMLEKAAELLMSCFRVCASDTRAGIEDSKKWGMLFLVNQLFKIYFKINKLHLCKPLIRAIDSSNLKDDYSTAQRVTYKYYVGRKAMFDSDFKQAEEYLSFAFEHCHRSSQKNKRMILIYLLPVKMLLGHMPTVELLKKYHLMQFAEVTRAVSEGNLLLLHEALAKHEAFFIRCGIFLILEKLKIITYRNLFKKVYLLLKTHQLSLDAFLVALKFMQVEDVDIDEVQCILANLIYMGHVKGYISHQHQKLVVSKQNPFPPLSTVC
# Chain of UniProt O15355 (O15355 whole entry, looked up): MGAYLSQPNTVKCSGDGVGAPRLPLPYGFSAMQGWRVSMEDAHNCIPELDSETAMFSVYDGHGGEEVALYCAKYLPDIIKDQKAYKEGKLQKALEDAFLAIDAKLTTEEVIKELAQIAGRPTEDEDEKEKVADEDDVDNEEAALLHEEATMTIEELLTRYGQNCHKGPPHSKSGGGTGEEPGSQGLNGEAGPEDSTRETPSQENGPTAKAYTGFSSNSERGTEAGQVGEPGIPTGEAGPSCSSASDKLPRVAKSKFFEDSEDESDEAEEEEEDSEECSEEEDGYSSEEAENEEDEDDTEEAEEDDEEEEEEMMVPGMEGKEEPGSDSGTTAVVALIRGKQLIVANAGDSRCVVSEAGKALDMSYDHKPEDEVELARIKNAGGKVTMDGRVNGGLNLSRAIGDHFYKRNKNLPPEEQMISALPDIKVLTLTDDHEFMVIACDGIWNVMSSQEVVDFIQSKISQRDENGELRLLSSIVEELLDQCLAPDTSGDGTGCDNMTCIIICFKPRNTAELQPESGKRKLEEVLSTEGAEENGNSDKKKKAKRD
# Chain of UniProt P50897 (P50897 whole entry, looked up): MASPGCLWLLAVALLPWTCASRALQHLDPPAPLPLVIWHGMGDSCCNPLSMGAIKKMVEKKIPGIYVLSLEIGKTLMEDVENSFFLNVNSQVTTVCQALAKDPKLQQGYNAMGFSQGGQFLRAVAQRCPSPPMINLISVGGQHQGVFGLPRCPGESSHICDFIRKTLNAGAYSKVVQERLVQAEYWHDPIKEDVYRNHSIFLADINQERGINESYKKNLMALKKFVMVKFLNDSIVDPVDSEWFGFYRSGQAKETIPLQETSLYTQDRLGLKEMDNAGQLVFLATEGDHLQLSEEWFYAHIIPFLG
# Chain of UniProt Q9Y2Y1 (Q9Y2Y1 whole entry, looked up): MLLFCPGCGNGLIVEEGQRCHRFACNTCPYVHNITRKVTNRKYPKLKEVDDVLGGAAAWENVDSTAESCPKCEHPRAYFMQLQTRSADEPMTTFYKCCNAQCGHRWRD
Target,log2 fold change [1],log2 fold change [2],log2 fold change [3],log2 fold change [4],log2 fold change [5]
PRKD2 (UniProt M0R346),0.081 (inactive),–,–,–,–
PRPF3 (UniProt O43395),-0.09 (inactive),-0.208 (inactive),0.08 (inactive),-0.017 (inactive),0.115 (inactive)
PPOX (UniProt P50336),0.385 (inactive),0.092 (inactive),0.129 (inactive),0.04 (inactive),-0.045 (inactive)
PIGT (UniProt Q969N2),0.022 (inactive),0.142 (inactive),-0.013 (inactive),0.276 (active),-0.021 (inactive)
PEX13 (UniProt Q92968),-0.064 (inactive),0.05 (inactive),0.078 (inactive),-0.107 (inactive),0.001 (inactive)
PSME4 (UniProt Q14997),-0.041 (inactive),0.017 (inactive),0.017 (inactive),-0.025 (inactive),-0.048 (inactive)
PNPLA8 (UniProt Q9NP80),0.024 (inactive),0.031 (inactive),0.007 (inactive),-0.006 (inactive),0.024 (inactive)
PCNT (UniProt O95613),0.037 (inactive),-0.067 (inactive),0.11 (inactive),0.064 (inactive),0.105 (inactive)
PHLDB1 isoform 2 (UniProt Q86UU1),-0.006 (inactive),0.073 (inactive),0.081 (inactive),0.008 (inactive),0.002 (inactive)
PITRM1 isoform 2 (UniProt Q5JRX3),0.064 (inactive),-0.08 (inactive),0.048 (inactive),-0.083 (inactive),0 (inactive)
PPT1 (UniProt P50897),0.047 (inactive),0.021 (inactive),0 (inactive),-0.003 (inactive),-0.003 (inactive)
PRKAA1 isoform 2 (UniProt Q13131),0.001 (inactive),0.085 (inactive),0.024 (inactive),0.004 (inactive),0.019 (inactive)
PTTG1 (UniProt O95997),-0.005 (inactive),0.003 (inactive),0.014 (inactive),0.004 (inactive),0.011 (inactive)
PRKCB isoform 2 (UniProt P05771),-0.034 (inactive),0.028 (inactive),0.053 (inactive),0.027 (inactive),-0.008 (inactive)
PEX16 isoform 2 (UniProt Q9Y5Y5),-0.01 (inactive),0.095 (inactive),0.087 (inactive),-0.031 (inactive),-0.048 (inactive)
POLR3K (UniProt Q9Y2Y1),-0.009 (inactive),-0.008 (inactive),-0.029 (inactive),0.021 (inactive),0.056 (inactive)
PPP1R12B isoform 6 (UniProt O60237),-0.051 (inactive),–,–,–,–
PDS5B (UniProt Q9NTI5),-0.153 (inactive),0.029 (inactive),0.169 (inactive),0.233 (inactive),-0.011 (inactive)
PRMT8 (UniProt Q9NR22),-0.002 (inactive),0.133 (inactive),0.046 (inactive),-0.028 (inactive),-0.015 (inactive)

Target,log2 fold change [1],log2 fold change [2],log2 fold change [3],log2 fold change [4],log2 fold change [5]
PUM1 isoform 3 (UniProt Q14671),0.004 (inactive),-0.036 (inactive),0.056 (inactive),0.025 (inactive),-0.049 (inactive)
PTRH2 (UniProt Q9Y3E5),0.018 (inactive),0.068 (inactive),0.019 (inactive),-0.106 (inactive),-0.02 (inactive)
PRPF38B (UniProt Q5VTL8),0.038 (inactive),0.066 (inactive),0.052 (inactive),0.056 (inactive),0.032 (inactive)
PIK3R1 (UniProt P27986),-0.059 (inactive),0.019 (inactive),0.138 (inactive),0.005 (inactive),-0.027 (inactive)
PCGF2 (UniProt P35227),-0.046 (inactive),0.133 (inactive),-0.015 (inactive),0.002 (inactive),-0.05 (inactive)
PYGL (UniProt P06737),0.006 (inactive),0.047 (inactive),0.026 (inactive),0.006 (inactive),-0.032 (inactive)
PRKX (UniProt P51817),-0.754 (active),–,–,–,–
PI4K2B (UniProt Q8TCG2),0.007 (inactive),0.031 (inactive),0.065 (inactive),0.024 (inactive),-0.041 (inactive)
PDE2A (UniProt O00408),0.079 (inactive),0.08 (inactive),0.16 (inactive),-0.024 (inactive),0.065 (inactive)
PPM1G (UniProt O15355),-0.139 (inactive),0.025 (inactive),0.081 (inactive),0.002 (inactive),-0.089 (inactive)
PTPA (UniProt Q15257),-0.013 (inactive),0.021 (inactive),0.005 (inactive),-0.041 (inactive),-0.003 (inactive)
PLCXD1 (UniProt Q9NUJ7),-0.061 (inactive),–,–,–,–
PUF60 isoform 2 (UniProt Q9UHX1),0.044 (inactive),0.097 (inactive),-0.312 (inactive),-0.146 (inactive),-0.079 (inactive)
PPP2R5C isoform 2 (UniProt Q13362),-0.065 (inactive),–,–,–,–
PSMD13 (UniProt Q9UNM6),-0.008 (inactive),-0.096 (inactive),-0.046 (inactive),-0.028 (inactive),0 (inactive)
PCID2 (UniProt Q5JVF3),-0.18 (inactive),0.057 (inactive),0.159 (inactive),0.033 (inactive),-0.071 (inactive)
PCK2 (UniProt Q16822),0.051 (inactive),0.038 (inactive),0.057 (inactive),0.008 (inactive),-0.038 (inactive)
PTPN23 (UniProt Q9H3S7),-0.038 (inactive),0.048 (inactive),0.054 (inactive),0 (inactive),0.038 (inactive)
PSMD7 (UniProt P51665),0.033 (inactive),-0.102 (inactive),-0.024 (inactive),0.034 (inactive),0 (inactive)

Target,log2 fold change [1],log2 fold change [2],log2 fold change [3],log2 fold change [4],log2 fold change [5]
PTGFRN (UniProt Q9P2B2),-0.014 (inactive),0.036 (inactive),0.043 (inactive),0.04 (inactive),-0.006 (inactive)
PHKA2 (UniProt P46019),-0.018 (inactive),-0.003 (inactive),0.053 (inactive),0.023 (inactive),0.024 (inactive)
PDCD4 (UniProt Q53EL6),-0.055 (inactive),0.002 (inactive),0.053 (inactive),-0.167 (inactive),-0.003 (inactive)
PRPF31 (UniProt Q8WWY3),-0.07 (inactive),0.028 (inactive),0.174 (inactive),-0.087 (inactive),0.005 (inactive)
PECAM1 (UniProt P16284),0.063 (inactive),0.138 (inactive),0.014 (inactive),-0.06 (inactive),0.047 (inactive)
PEA15 isoform 2 (UniProt Q15121),-0.014 (inactive),0.1 (inactive),0.116 (inactive),-0.063 (inactive),-0.015 (inactive)
PKN2 (UniProt Q16513),-0.075 (inactive),0.103 (inactive),0.066 (inactive),0.029 (inactive),0.044 (inactive)
PDSS2 (UniProt Q86YH6),-0.066 (inactive),0.052 (inactive),0.085 (inactive),0.005 (inactive),0.094 (inactive)
PRKAR2B (UniProt P31323),-0.065 (inactive),-0.012 (inactive),-0.06 (inactive),-0.024 (inactive),0.007 (inactive)
PSMD1 (UniProt Q99460),0.017 (inactive),-0.087 (inactive),-0.058 (inactive),-0.017 (inactive),0 (inactive)
PTGES3 (UniProt Q15185),-0.009 (inactive),0.016 (inactive),0.067 (inactive),-0.046 (inactive),-0.063 (inactive)
PPP2R5C isoform 5 (UniProt Q13362),-0.039 (inactive),0.001 (inactive),0.084 (inactive),-0.067 (inactive),-0.029 (inactive)
PSMC4 (UniProt P43686),0.022 (inactive),-0.117 (inactive),-0.022 (inactive),0.006 (inactive),0.001 (inactive)
POGLUT1 (UniProt Q8NBL1),0.039 (inactive),-0.041 (inactive),0.082 (inactive),0.07 (inactive),0.015 (inactive)
PRKAR1B (UniProt P31321),0.21 (inactive),-0.026 (inactive),0.059 (inactive),0.019 (inactive),-0.061 (inactive)
PPIL4 (UniProt Q8WUA2),0.012 (inactive),-0.022 (inactive),0.036 (inactive),0.039 (inactive),0.016 (inactive)
PRKD2 isoform 3 (UniProt Q9BZL6),-0.051 (inactive),0.238 (inactive),-0.057 (inactive),0.064 (inactive),0.028 (inactive)
POLR3B (UniProt Q9NW08),-0.035 (inactive),-0.02 (inactive),0.078 (inactive),0.04 (inactive),-0.046 (inactive)

# Reference: the supplement of paper PMC10849652
